The results in this text go back to PubChem BioAssay.

The structures appear in SMILES notation.

The nature of this experiment: MRP1 drug-resistance reversers in H69AR cells – cell-based, doxorubicin co-treatment, pilot screen (AID 601). The following applies: H69AR cells, CellTiter-Glo, 72 h; compound alone cytotoxicity; at 10 µM.
What is called viability is a read-out of living cells in per cent, often relative to untreated cells. As to `COc1ccc(CCN2C(=O)CC(N3CCOCC3)C2=O)cc1` (centres undefined), the viability amounted to 96.2%.
Take `CCCCCCC(c1c(C)n(C)n(-c2ccccc2)c1=O)c1c(C)n(C)n(-c2ccccc2)c1=O`: the viability amounted to 80.8%.
For the compound `CCCCSc1nnc([C@H](C)NC(=O)OC(C)(C)C)o1`, the viability is 90.3%.
In the case of `Cc1c(N=C2SCC(=O)N2c2c(C)n(C)n(-c3ccccc3)c2=O)c(=O)n(-c2ccccc2)n1C`, the viability came to 94.2%.
To `Cc1nc2ccc(C(=O)O)cc2c2c1CC(C)S2` (centres undefined) belongs 90.8%; to `CC1(C)CC(=O)C(CC(=O)NC(=O)NCc2ccccc2)=C(O)C1`, 105%; to `O=C(Nc1ccccc1Cl)c1c(F)c(F)c(F)c(F)c1F`, 90.2%.
As for `COC(=O)c1ccc(CSc2nnnn2Cc2ccccc2)cc1`, the viability was 86%.
Regarding `Cc1ccc(F)cc1NC(=O)C1CCCN(c2ncccn2)C1` (centres undefined), the viability was 88.7%.
Turning to `O=C(NCc1ccccc1)C1CCCN(S(=O)(=O)c2cccnc2)C1` (centres undefined), the viability is 99%.
With `COc1cc(NS(=O)(=O)c2ccc(N)cc2)nc(OC)n1`, the viability worked out at 100%.
As to `Cc1cc(=O)[nH]c(SCc2nc3ncccn3c2Br)n1`, the viability came to 88.9%.
As to `CC(=O)OCC1=C(C(=O)O)N2C(=O)[C@@H](NC(=O)Cc3cccs3)[C@H]2SC1`, the viability worked out at 94.2%.
For the compound `CCc1nn(CC(=O)N2CCN(Cc3ccc4c(c3)OCO4)CC2)c(=O)c2cc3occc3n12`, the viability came to 91.8%.
On to `CC(=O)OC[C@H]1O[C@@H](n2ncc(=O)[nH]c2=O)[C@H](OC(C)=O)[C@@H]1OC(C)=O`, for which the viability was 91.3%.
For the compound `Cc1cc(C)cc(-n2nnc(C(=O)NCc3ccc4c(c3)OCO4)c2N)c1`, the viability turned out to be 97.7%.
Consider `C=CCNc1nc2c(c(=O)n(C)c(=O)n2C)n1CCCCCC`, for which the viability was 82.6%.
For `O=C(CSc1nc2ccccc2[nH]1)c1ccc2c(c1)OCO2`, the viability came to 107%.
Turning to `NS(=O)(=O)c1cc2c(cc1Cl)NCNS2(=O)=O`, the viability came out at 91.3%.
